Assay [1] can be described thus: ATG_TGFb_CIS: Attagene CIS-FACTORIAL HepG2 Assay for human Transforming Growth Factor (TGF) (AID 2282967; active = hit-call score of the fitted dose curve at least 0.9, where 1 is the maximum; inactive = score below 0.9). The note with it: HepG2 Attagene CIS TGFb reporter, mRNA transcription; actives raise or lower the signal. The essentials:
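Bidirectional fitting relative to DMSO gave the endpoint. Underlying data: reporter mRNA from HepG2 cells carrying transiently transfected cis-regulated reporter constructs, harvested 24 h after dosing and analyzed by RT-PCR and capillary electrophoresis.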

Assay [2] is described as follows: ATG_VDRE_CIS: Attagene CIS-FACTORIAL HepG2 Assay for human Vitamin D Receptor Element (VDRE) (AID 2282968; active = hit-call score of the fitted dose curve at least 0.9, where 1 is the maximum; inactive = score below 0.9). The note with it: HepG2 VDRE cis-reporter transcription, actives raise or lower the signal. The essentials: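 Transfected HepG2 reporter cells, chemical treatment 24 h. RNA isolated, cDNA amplified with reporter-specific primers, products analysed by capillary electrophoresis. Endpoint fitted in both directions versus DMSO.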

Assay [3] has as its target Estrogen receptor (Homo sapiens) (UniProt P03372). In words: ATG_ERa_TRANS: Attagene TRANS-FACTORIAL HepG2 Assay for human Estrogen Receptor alpha (ERa) (AID 2282970). The settings on record: HepG2 Attagene TRANS ERa GAL4 reporter, mRNA. In a few lines:
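Reporter transcripts were measured 24 h after dosing by RT-PCR with fluorescent primer extension and capillary electrophoresis. The system is transiently transfected HepG2 expressing exogenous NR-Gal4 chimeras driving GAL4-UAS reporters; DMSO is the baseline.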

The target in assay [4] is X-box-binding protein 1 (Homo sapiens) (UniProt P17861). In words: ATG_Xbp1_CIS: Attagene CIS-FACTORIAL HepG2 Assay for human X-box Binding Protein 1 (XBP1) (AID 2282972; active = hit-call score of the fitted dose curve at least 0.9, where 1 is the maximum; inactive = score below 0.9). The settings on record: HepG2 XBP1 cis-element reporter, Attagene multiplex; actives raise or lower the signal. In a few lines: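 Human hepatoma HepG2, cis-element reporter system, 24 h treatment; mRNA quantified by RT-PCR/CE fluorescence; fit relative to DMSO.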

Assay [5] is described as follows: ATG_GAL4_TRANS: Attagene TRANS-FACTORIAL HepG2 Assay for GAL4 (Internal Marker) (AID 2282976). The note with it: HepG2 Attagene TRANS GAL4 internal marker reporter. The essentials:
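In transfected human HepG2 liver cells dosed 24 h, GAL4 reporter mRNA serves as a baseline marker. Detection by RT-PCR with fluorescent capillary electrophoresis, activity fitted upward relative to DMSO.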

Assay [6] in a line: ATG_M_06_TRANS: Attagene TRANS-FACTORIAL HepG2 Assay for M06 Transcription Factor (Internal Marker) (AID 2282983). The settings on record: HepG2 Attagene TRANS M06 internal marker reporter. The essentials: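 Background-control reporter readout: after 24 h chemical exposure of transiently transfected HepG2 (GAL4-UAS reporter units), mRNA quantified by RT-PCR with fluorescent labeling and capillary electrophoresis. Gain-of-signal fitting against DMSO baseline.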

Assay [7] deals with Nuclear receptor subfamily 4 group A member 2 (Homo sapiens) (UniProt P43354). The assay can be described thus: ATG_NURR1_TRANS: Attagene TRANS-FACTORIAL HepG2 Assay for human Nuclear Receptor Related Protein 1 (NURR1) (AID 2282985). The note with it: HepG2 Attagene TRANS reporter, mRNA readout. The essentials: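 Chimeric NR-Gal4 proteins were expressed in human HepG2 cells bearing GAL4-UAS reporter units, and induced reporter mRNA was quantified 24 h post-dosing by RT-PCR and capillary electrophoresis.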

Assay [8] addresses Transcriptional activator Myb (Homo sapiens) (UniProt P10242). The assay can be described thus: ATG_Myb_CIS: Attagene CIS-FACTORIAL HepG2 Assay for human Myeloblastosis (Myb) Proto-Oncogene Transcription Factor (AID 2282986; active = hit-call score of the fitted dose curve at least 0.9, where 1 is the maximum; inactive = score below 0.9). The note with it: HepG2 Attagene CIS-FACTORIAL Myb reporter transcription; actives raise or lower the signal. The essentials:
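HepG2, transient MRTU transfection (cis-element promoters, endogenous TF activity), 24 h compound exposure. Readout: reporter mRNA via RT-PCR, 6-FAM labeling, HpaI digest, capillary electrophoresis. Gain/loss fit vs DMSO.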

Assay [9] deals with Nuclear respiratory factor 1 (Homo sapiens) (UniProt Q16656). The assay can be described thus: ATG_NRF1_CIS: Attagene CIS-FACTORIAL HepG2 Assay for human Nuclear Respiratory Factor 1 (NRF1) Orphan Gene (AID 2282987; active = hit-call score of the fitted dose curve at least 0.9, where 1 is the maximum; inactive = score below 0.9). The settings on record: HepG2 NRF1 cis-element reporter, Attagene multiplex; actives raise or lower the signal. The essentials: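 Endogenous NRF1-driven reporter transcription measured in transiently transfected human HepG2 liver cells. Readout: reporter mRNA by RT-PCR and capillary electrophoresis with fluorescence detection, 24 h post-dosing. Gain or loss of signal fitted relative to DMSO baseline.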

Assay [10] concerns the target Steroid hormone receptor ERR1 (Homo sapiens) (UniProt P11474). In words: ATG_ERRa_TRANS: Attagene TRANS-FACTORIAL HepG2 Assay for human Estrogen-Related Receptor alpha (ERRa) (AID 2282971). The settings on record: HepG2 Attagene TRANS reporter, ERRa transactivation. The essentials:
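Reporter transcripts from ERRa-Gal4 chimera activity measured in transiently transfected human HepG2 cells 24 hours after dosing, using RT-PCR with 6-FAM primer extension, HpaI digestion and capillary electrophoresis; DMSO is baseline.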

For assay [11], the target named is Oxysterols receptor LXR-alpha (Homo sapiens) (UniProt Q13133). The assay can be described thus: ATG_LXRa_TRANS: Attagene TRANS-FACTORIAL HepG2 Assay for human Liver X Receptor alpha (LXRa) (AID 2282980). The note with it: HepG2 Attagene TRANS reporter, LXRa transactivation. The essentials:
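Chemical-induced reporter mRNA measured by RT-PCR with fluorescent labelling and capillary electrophoresis after 24 h dosing of transiently transfected HepG2 cells expressing exogenous NR-Gal4 chimeras; increases scored against DMSO baseline.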

The target in assay [12] is Oxysterols receptor LXR-beta (Homo sapiens) (UniProt P55055). In words: ATG_LXRb_TRANS: Attagene TRANS-FACTORIAL HepG2 Assay for human Liver X Receptor beta (LXRb) (AID 2282981). The settings on record: HepG2 Attagene TRANS GAL4-LXRb reporter, mRNA. The essentials:
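Liver-derived HepG2 cells transfected with Gal4-responsive reporters were dosed for 24 h. Activation was scored as rise in reporter mRNA, by RT-PCR and capillary electrophoresis, above DMSO baseline.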

Assay [13] is described as follows: ATG_M_32_TRANS: Attagene TRANS-FACTORIAL HepG2 Assay for M32 Transcription Factor (Internal Marker) (AID 2282984).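 Also: transcript level of a background control reporter unit measured by RT-PCR and capillary electrophoresis.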 The settings on record: HepG2 Attagene TRANS M32 internal marker reporter. The essentials:
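Fluorescence-detected mRNA induction, HepG2 liver cells, 24 h after dosing. Multiple GAL4-UAS reporter units introduced by transient transfection; background-control endpoint analysed for gain of signal against DMSO.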

A short description of assay [14]: ATG_M_19_TRANS: Attagene TRANS-FACTORIAL HepG2 Assay for M19 Transcription Factor (Internal Marker) (AID 2282974). The note with it: HepG2 Attagene TRANS-FACTORIAL M19 internal marker reporter. In a few lines:
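24 h chemical exposure of transiently transfected HepG2 (MRTU library). RNA → oligo(dT) RT → PCR → 6-FAM labelling → HpaI cut → CE fluorescence. Positive-direction fit vs DMSO baseline; background internal-marker readout.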

For assay [15], the target named is Glucocorticoid receptor (Homo sapiens) (UniProt P04150). The assay can be described thus: ATG_GR_TRANS: Attagene TRANS-FACTORIAL HepG2 Assay for human Glucocorticoid Receptor (GR) (AID 2282978).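 Also: activators score as hits since higher reporter transcript over DMSO is fitted.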 The note with it: HepG2 Attagene TRANS GR reporter, mRNA transcription. The essentials: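 Transient MRTU transfection of HepG2 (GAL4-UAS reporters, exogenous NR-GAL4 chimeras), 24 h dosing. Readout: reporter transcript via RT-PCR + capillary electrophoresis fluorescence. Positive direction vs DMSO baseline.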

Assay [16] has as its target Estrogen-related receptor gamma (Homo sapiens) (UniProt P62508). The assay can be described thus: ATG_ERRg_TRANS: Attagene TRANS-FACTORIAL HepG2 Assay for human Estrogen-Related Receptor gamma (ERRg) (AID 2282977).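 Also: hits increase reporter signal over DMSO so potencies reflect activators.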 The settings on record: HepG2 Attagene TRANS reporter, ERRg transactivation. The essentials:
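Exogenous NR-Gal4 chimera activity was assessed in HepG2 cells bearing transfected GAL4-UAS reporters. After 24 h dosing, total RNA underwent RT-PCR, fluorescent primer extension and HpaI digestion before capillary electrophoresis, with gain of signal scored against DMSO.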

Assay [17] concerns the target Hepatocyte nuclear factor 4-alpha (Homo sapiens) (UniProt P41235). The assay can be described thus: ATG_HNF4a_TRANS: Attagene TRANS-FACTORIAL HepG2 Assay for human Hepatocyte Nuclear Factor 4 alpha (HNF4a) (AID 2282982). The note with it: HepG2 HNF4a transactivation reporter, mRNA readout. The essentials:
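Using HepG2 liver cells transfected with GAL4-UAS reporter units, chemical-induced mRNA increases were assessed after 24 hours. Fluorescent RT-PCR fragments were separated by capillary electrophoresis and compared with DMSO negative controls.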

The target in assay [18] is Androgen receptor (Homo sapiens) (UniProt P10275). In words: ATG_AR_TRANS: Attagene TRANS-FACTORIAL HepG2 Assay for human Androgen Receptor (AR) (AID 2282973). The note with it: HepG2 Attagene TRANS-FACTORIAL AR reporter transcription. The essentials:
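Transcriptional activity of an exogenous AR–Gal4 fusion read as GAL4-UAS reporter transcript levels in transfected human HepG2 cells after 24 h dosing. Detection via RT-PCR, 6-FAM labelling, HpaI digest and capillary electrophoresis; increase over DMSO baseline.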

Assay [19] deals with Bile acid receptor (Homo sapiens) (UniProt Q96RI1). In words: ATG_FXR_TRANS: Attagene TRANS-FACTORIAL HepG2 Assay for Farnesoid X Receptor (FXR) (AID 2282979).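 Also: hits raise reporter mRNA above DMSO so AC50 marks FXR activation.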 The note with it: HepG2 Attagene TRANS FXR-GAL4 reporter transcription. In a few lines: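 Reporter transcripts from transfected HepG2 cells were measured 24 h after dosing, using RT-PCR with capillary electrophoresis of 6-FAM-labelled fragments. The read-out reflects activity of exogenous FXR-Gal4 chimera on GAL4-UAS units, with induction relative to DMSO.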

Records with an inconclusive call do not appear. The source made the active and inactive calls. The calls were made as follows, unless noted: active = hit-call score of the fitted dose curve at least 0.9, where 1 is the maximum; inconclusive = response in the unintended direction; inactive = score below 0.9.

Chain of Oxysterols receptor LXR-alpha (Homo sapiens) (Q13133 whole entry, looked up, the tested form may be a part): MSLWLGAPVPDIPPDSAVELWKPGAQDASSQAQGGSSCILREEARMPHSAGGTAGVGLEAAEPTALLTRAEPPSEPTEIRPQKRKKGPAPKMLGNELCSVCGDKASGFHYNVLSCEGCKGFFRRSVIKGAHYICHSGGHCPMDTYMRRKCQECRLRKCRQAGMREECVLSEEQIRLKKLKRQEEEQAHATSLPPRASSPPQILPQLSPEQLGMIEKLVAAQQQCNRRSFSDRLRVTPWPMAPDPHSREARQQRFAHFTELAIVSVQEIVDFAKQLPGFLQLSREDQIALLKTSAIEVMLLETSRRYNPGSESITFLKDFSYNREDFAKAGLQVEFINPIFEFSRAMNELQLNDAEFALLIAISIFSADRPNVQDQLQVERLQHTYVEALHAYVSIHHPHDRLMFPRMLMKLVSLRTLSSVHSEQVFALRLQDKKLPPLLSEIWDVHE
Chain of Transcriptional activator Myb (Homo sapiens) (P10242 whole entry, looked up): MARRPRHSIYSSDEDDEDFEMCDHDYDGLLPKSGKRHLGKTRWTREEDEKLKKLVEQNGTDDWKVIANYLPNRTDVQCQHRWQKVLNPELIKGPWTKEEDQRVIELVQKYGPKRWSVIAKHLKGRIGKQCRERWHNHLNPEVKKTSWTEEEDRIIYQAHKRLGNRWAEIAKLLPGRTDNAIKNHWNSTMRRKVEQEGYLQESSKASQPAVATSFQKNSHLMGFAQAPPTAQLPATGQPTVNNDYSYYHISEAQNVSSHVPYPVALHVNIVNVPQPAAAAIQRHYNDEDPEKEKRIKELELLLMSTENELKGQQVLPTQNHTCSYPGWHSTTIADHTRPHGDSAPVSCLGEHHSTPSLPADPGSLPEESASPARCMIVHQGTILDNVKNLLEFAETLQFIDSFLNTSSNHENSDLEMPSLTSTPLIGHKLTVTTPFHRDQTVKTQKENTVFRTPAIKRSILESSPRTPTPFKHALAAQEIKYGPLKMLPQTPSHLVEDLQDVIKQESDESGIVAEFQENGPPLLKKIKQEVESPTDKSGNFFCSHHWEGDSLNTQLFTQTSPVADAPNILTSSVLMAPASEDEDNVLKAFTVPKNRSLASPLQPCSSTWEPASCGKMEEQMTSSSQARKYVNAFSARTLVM
Chain of Nuclear respiratory factor 1 (Homo sapiens) (Q16656 whole entry, looked up): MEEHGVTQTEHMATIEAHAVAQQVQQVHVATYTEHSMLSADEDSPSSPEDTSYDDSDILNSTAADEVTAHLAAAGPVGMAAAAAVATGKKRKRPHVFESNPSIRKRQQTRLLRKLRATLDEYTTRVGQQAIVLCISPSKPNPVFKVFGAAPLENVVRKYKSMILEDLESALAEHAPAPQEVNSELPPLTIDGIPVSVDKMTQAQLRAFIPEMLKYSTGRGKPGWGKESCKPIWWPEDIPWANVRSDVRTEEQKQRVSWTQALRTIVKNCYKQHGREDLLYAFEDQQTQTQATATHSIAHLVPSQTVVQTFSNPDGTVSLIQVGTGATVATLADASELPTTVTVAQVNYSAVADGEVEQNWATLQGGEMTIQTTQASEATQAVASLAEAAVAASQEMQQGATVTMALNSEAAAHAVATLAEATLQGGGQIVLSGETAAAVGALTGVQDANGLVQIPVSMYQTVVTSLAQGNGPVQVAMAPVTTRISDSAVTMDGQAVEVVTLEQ
Chain of Nuclear receptor subfamily 4 group A member 2 (Homo sapiens) (P43354 whole entry, looked up, the tested form may be a part): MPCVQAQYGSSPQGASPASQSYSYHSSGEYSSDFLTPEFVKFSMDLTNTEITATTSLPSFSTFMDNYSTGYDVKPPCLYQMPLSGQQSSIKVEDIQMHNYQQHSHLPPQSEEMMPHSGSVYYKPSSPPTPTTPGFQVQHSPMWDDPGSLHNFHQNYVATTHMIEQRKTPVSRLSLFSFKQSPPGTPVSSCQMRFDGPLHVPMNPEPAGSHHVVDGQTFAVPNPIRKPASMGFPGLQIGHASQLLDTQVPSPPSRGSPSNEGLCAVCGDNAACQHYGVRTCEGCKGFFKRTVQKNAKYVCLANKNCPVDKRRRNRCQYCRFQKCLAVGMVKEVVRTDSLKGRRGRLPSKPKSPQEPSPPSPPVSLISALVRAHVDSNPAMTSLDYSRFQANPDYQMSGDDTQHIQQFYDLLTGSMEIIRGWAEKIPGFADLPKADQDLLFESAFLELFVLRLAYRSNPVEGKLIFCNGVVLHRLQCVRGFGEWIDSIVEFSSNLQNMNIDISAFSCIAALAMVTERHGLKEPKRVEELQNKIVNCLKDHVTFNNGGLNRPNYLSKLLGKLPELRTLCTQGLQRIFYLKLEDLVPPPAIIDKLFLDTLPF
Chain of Estrogen receptor (Homo sapiens) (P03372 whole entry, looked up, the tested form may be a part): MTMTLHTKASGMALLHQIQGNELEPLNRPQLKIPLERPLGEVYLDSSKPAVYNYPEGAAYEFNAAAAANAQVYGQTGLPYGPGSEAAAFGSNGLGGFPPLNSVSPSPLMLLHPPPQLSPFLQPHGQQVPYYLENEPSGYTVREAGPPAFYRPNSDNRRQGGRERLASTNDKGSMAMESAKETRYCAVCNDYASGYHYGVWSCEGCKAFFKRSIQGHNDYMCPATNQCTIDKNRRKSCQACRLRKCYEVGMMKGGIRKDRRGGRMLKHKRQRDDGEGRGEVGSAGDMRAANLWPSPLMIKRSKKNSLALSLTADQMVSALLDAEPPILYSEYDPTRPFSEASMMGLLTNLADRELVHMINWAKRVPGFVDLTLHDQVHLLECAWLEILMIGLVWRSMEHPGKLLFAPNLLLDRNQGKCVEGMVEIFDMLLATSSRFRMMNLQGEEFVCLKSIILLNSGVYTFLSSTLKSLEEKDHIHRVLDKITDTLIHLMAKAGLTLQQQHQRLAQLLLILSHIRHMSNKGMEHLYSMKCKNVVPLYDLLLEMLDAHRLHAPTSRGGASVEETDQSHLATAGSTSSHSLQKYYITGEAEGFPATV
Chain of X-box-binding protein 1 (Homo sapiens) (P17861 whole entry, looked up): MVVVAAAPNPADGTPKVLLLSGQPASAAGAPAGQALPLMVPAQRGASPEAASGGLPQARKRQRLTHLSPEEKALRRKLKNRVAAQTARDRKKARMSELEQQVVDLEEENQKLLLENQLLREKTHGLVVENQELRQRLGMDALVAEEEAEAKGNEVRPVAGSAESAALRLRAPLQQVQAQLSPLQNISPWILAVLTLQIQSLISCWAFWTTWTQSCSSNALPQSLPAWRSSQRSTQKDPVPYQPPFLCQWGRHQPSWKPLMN
Chain of Glucocorticoid receptor (Homo sapiens) (P04150 whole entry, looked up, the tested form may be a part): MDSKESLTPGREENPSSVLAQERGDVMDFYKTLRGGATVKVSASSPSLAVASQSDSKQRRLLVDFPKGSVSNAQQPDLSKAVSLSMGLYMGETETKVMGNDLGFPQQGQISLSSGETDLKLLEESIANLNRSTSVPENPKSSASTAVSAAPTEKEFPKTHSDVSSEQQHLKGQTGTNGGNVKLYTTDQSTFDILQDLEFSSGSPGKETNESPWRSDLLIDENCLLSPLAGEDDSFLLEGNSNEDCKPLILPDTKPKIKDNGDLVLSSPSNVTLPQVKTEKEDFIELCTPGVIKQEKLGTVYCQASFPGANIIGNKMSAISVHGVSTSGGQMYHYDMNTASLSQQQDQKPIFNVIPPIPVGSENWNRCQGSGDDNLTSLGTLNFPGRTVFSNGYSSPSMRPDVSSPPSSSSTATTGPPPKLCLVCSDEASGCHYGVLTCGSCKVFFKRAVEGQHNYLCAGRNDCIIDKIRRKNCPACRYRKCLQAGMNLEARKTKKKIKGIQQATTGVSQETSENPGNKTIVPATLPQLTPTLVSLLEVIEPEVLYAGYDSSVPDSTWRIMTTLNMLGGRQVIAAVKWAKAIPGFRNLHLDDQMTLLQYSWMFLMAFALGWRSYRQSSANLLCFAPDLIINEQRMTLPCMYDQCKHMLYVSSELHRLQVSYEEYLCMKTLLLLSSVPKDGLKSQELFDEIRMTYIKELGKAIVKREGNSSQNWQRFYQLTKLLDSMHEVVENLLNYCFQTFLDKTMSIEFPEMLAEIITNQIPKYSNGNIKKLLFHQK
Chain of Hepatocyte nuclear factor 4-alpha (Homo sapiens) (P41235 whole entry, looked up, the tested form may be a part): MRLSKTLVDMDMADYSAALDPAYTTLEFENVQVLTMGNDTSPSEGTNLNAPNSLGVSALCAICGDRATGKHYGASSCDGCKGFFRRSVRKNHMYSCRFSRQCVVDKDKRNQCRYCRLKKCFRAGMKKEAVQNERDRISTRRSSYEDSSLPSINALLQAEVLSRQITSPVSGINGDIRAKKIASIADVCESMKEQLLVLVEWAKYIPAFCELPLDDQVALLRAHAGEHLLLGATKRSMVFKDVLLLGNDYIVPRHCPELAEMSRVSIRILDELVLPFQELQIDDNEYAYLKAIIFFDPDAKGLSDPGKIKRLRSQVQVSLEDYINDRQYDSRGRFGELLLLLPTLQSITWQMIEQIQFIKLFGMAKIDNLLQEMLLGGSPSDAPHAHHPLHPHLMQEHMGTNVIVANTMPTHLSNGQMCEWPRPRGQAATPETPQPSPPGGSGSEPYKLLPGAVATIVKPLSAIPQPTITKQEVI
Chain of Bile acid receptor (Homo sapiens) (Q96RI1 whole entry, looked up, the tested form may be a part): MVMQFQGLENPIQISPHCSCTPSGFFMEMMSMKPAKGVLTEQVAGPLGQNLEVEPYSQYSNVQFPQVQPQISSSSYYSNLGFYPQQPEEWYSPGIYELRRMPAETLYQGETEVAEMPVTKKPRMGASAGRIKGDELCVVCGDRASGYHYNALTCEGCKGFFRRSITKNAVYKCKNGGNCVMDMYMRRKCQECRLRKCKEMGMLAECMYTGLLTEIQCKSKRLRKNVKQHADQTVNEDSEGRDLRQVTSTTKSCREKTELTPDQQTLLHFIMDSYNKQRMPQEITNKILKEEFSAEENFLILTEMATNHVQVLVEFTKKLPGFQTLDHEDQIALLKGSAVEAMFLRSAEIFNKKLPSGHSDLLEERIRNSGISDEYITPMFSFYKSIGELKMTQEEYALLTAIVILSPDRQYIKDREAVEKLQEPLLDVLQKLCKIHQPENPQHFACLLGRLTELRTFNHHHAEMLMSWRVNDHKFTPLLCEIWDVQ

Take `O=NN1CCOCC1`: the outcome in assay [1], in assay [2], in [3], in [4], in assay [5] and in [6] was inactive. For the same compound, the call in assay [7], in [8] and in [9] was inactive.

Turning to `O=[N+]([O-])c1cc([As](=O)(O)O)ccc1O`, the call in assay [1], in assay [2], in [3], in [10], in assay [4] and in assay [5] was inactive. The compound was classed as inactive in assay [11], in assay [12], in assay [6], in [13], in assay [8] and in [9].

For `O=C(O)c1cc(I)cc(I)c1I`, the compound was classed as inactive in [1], in assay [2], in assay [3], in [4], in assay [14] and in assay [5]. For the same compound, the compound was called inactive in assay [15], in assay [11], in [13], in assay [8] and in [9].

The term AC50 denotes the midpoint of the concentration-response curve, whichever way the signal moves. Regarding `CCCCCCCCCCBr`, the outcome in assay [1], in assay [2], in [4], in assay [14], in assay [16] and in assay [15] was inactive. The result in assay [11], in assay [17], in assay [13], in assay [7], in assay [8] and in [9] was inactive. Besides, in assay [3], the AC50 is 33.3 µM (active).

Take `CCOP(=O)(OCC)OC(=CCl)c1ccc(Cl)cc1Cl`: the result in assay [1], in assay [4], in assay [14], in assay [5], in [13] and in assay [8] was inactive. In addition, the compound was classed as inactive in assay [9]. Moreover, the AC50 in assay [2] is 1.83 µM (active); in assay [3] it was 26 µM (active); in assay [7], 100 µM (active).

For `O=C(NC(=O)c1c(F)cccc1F)Nc1cc(Cl)c(Oc2ncc(C(F)(F)F)cc2Cl)c(Cl)c1`, the result in [1], in assay [2], in [3], in assay [4], in [18] and in assay [14] was inactive. Besides, the compound was classed as inactive in assay [19], in assay [6], in [8] and in assay [9].

Values taken from PubChem BioAssay (EPA / NIEHS).
